Our source for the outcome and Potency values is PubChem BioAssay (NCATS).

Assay [1] in a line: Confirmation and Secondary Assay for Modulators of Hemoglobin Beta Chain Splicing at IVS2 705 locus (AID 930).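 Further: HeLa cells stably expressing the EGFP-705 splicing reporter; GFP fluorescence per well restored by corrected splicing of the IVS2-705 intron in EGFP; series mostly up to about 46 µM.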 A digest of the protocol:
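Secondary splice-site specificity test uses HeLa expressing CMV-driven EGFP interrupted by IVS2-705; cells were treated 2 days at 37C with 500 nM antisense PNA as positive control.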

Assay [2] deals with Muscarinic acetylcholine receptor M1 (Rattus norvegicus) (UniProt P08482). Briefly: qHTS Assay for Antagonists of Acetylcholine Muscarinic M1 Receptor: Measurement of IP-One Response (AID 944). Further: nearly all actives have a fitted effect of over 75% in size. Further: potency means the concentration at half of the fitted maximal effect. An outline of the steps: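 IP1 accumulation measured via TR-FRET between d2-IP1 and Eu-cryptate anti-IP1 antibody after carbachol (200 nM, EC80) stimulation for 30 min; rat M1-transfected CHO cells received compound 10 min before agonist.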
Chain of Muscarinic acetylcholine receptor M1 (Rattus norvegicus) (P08482 whole entry, looked up): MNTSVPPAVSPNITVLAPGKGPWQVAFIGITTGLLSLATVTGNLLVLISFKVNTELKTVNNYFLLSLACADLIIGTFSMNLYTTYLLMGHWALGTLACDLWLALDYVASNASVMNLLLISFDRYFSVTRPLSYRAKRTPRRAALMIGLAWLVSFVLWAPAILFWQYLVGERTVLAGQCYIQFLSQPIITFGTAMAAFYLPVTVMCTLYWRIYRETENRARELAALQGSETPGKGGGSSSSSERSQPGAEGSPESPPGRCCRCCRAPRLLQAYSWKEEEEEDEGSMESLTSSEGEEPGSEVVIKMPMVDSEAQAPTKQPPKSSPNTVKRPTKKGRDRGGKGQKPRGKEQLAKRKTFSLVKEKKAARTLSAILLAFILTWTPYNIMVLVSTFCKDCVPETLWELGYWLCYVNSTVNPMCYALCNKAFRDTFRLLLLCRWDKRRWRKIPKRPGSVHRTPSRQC

Assay [3] addresses Pyruvate kinase PKM (Homo sapiens) (UniProt P14618). The assay can be described thus: qHTS Assay for Activators of Human Muscle Pyruvate Kinase (AID 954; active means well fitted curve in the direction sought with a large enough effect, not every such curve was filed as active). A digest of the protocol: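 PKM2, human, >95% pure, 0.1 nM; PEP 0.5 mM (Km), ADP 0.1 mM; 50 mM imidazole pH 7.2, 50 mM KCl, 0.01% Tween 20, 0.05% BSA; 1 h RT; luciferase luminescence readout.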
In general terms: qHTS replaces the single test concentration by a dilution series.

In assay [4] the target is Pyruvate kinase (Leishmania mexicana) (UniProt Q27686). Briefly: qHTS Validation Assay for Inhibitors of Leishmania Mexicana Pyruvate Kinase (AID 945). A digest of the protocol: (§1)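 Read-out: luminescence from PKLight stop/detection reagent, data normalized to DMSO. Reaction: 0.2 nM E451W LmPYK, 0.5 mM PEP, 0.1 mM ADP, pH 7.2, 1 h room temperature.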
Chain of Pyruvate kinase (Leishmania mexicana) (Q27686 2-499 E452W): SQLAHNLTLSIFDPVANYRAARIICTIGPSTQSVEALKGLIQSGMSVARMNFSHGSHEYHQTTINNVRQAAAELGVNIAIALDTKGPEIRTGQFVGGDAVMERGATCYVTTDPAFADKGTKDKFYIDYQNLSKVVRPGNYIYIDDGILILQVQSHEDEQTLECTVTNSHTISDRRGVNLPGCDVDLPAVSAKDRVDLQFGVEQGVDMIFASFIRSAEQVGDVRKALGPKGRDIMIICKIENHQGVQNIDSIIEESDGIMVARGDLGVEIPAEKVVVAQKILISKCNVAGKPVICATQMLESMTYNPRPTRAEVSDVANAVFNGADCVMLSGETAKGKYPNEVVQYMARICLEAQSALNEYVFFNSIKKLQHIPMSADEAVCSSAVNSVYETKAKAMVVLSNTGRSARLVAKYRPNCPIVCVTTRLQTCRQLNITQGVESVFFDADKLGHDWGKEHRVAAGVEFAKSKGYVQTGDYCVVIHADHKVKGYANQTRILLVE
Assay [5] concerns the target Muscarinic acetylcholine receptor M1 (Rattus norvegicus) (UniProt P08482). Briefly: qHTS Assay for Antagonists of Acetylcholine Muscarinic M1 Receptor: Kinetic Measurement of Intracellular Calcium Response (AID 943). Further: nearly all actives have a fitted effect of over 75% in size. Further: potency means the concentration at half of the fitted maximal effect. A digest of the protocol: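 Antagonism measured as reduction of carbachol-evoked (EC80, 100 nM final) calcium flux in rat M1-CHO cells after 10 min compound exposure. Fluo-4 signal read kinetically; ratio of maximal to basal fluorescence.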

The target in assay [6] is Pyruvate kinase (Leishmania mexicana) (UniProt Q27686). The assay can be described thus: qHTS Validation Assay for Activators of Leishmania Mexicana Pyruvate Kinase (AID 959). An outline of the steps:
as §1

Records with an inconclusive call do not appear. Entries that show only a call come without a potency. Calls of active or inactive are those of the source. Unless noted, the call rests on the fitted dose curve; in most records, active means well fitted curve in the direction sought with a large enough effect; inconclusive means small, poorly fitted or top-dose-only effect, or another doubt; inactive means no such curve, though single readings can be large; an effect the other way counts as inactive or inconclusive.

Chain of Pyruvate kinase PKM (Homo sapiens) (P14618 whole entry, looked up): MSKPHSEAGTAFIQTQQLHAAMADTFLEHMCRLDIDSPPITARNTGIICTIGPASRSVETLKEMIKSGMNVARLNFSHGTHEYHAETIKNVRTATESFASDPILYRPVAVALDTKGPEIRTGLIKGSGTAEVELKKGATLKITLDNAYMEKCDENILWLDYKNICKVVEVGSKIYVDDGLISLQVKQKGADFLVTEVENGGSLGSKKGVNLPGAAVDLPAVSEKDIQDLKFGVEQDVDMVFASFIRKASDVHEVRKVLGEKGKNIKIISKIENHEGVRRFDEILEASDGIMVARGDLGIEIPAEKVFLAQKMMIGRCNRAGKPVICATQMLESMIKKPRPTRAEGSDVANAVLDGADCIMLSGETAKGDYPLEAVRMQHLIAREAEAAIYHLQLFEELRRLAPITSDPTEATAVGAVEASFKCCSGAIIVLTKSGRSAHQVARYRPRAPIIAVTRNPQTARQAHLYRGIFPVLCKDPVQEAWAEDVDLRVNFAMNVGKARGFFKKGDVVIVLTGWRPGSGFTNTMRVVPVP

Regarding `O=C(O)c1cc(=O)c2ccccc2[nH]1`, the result in assay [1] and in assay [3] was inactive. For the same molecule, in assay [2], the Potency entry was “inactive”.

`O=C(OCc1ccccc1)c1ccccc1`: the outcome in assay [1] was inactive.

Consider `Cc1c(Nc2ncccc2C(=O)O)cccc1C(F)(F)F`, for which the result in assay [1] was inactive.

For `Cc1c(N)c(=O)n(-c2ccccc2)n1C`, the call in assay [1] was inactive.

As for `O=C(O)c1ccccc1Nc1cccc(C(F)(F)F)c1`, the molecule was called inactive in assay [1].

`NCCSSCCN`: the outcome in assay [1] and in assay [3] was inactive. In addition, the Potency result in assay [2] and in assay [4] was “inactive” throughout.

Take `CN(C)c1nc2c(Br)c(Br)c(Br)c(Br)c2[nH]1`: the Potency result in assay [5], in assay [2] and in assay [4] was “inactive” each time. Moreover, the molecule was classed as inactive in assay [3].

On to `O=C(/C=C/c1ccc(O)cc1)c1ccc(O)cc1O`, for which, in assay [1], the outcome was inactive.

As for `CCCSc1ccc2nc(NC(=O)OC)[nH]c2c1`, the outcome in assay [1] was inactive.

As to `Oc1c(Br)cc(Br)c2cccnc12`, the molecule was classed as inactive in assay [1].

Consider `NCCCS(=O)(=O)O`, for which the result in assay [1] and in assay [3] was inactive. Further, the Potency result in assay [5], in assay [2] and in assay [4] was “inactive” throughout.

For the molecule `N.N.O=C(O)C1(C(=O)O)CCC1.[Pt]`, the call in assay [1] and in assay [3] was inactive. Also, the Potency entry in assay [5], in assay [2] and in assay [4] was “inactive” in each case.

`NC(N)=NC(=O)c1nc(Cl)c(N2CCCCCC2)nc1N`: the call in assay [1] and in assay [3] was inactive. The Potency result in assay [2] and in assay [6] was “inactive” throughout.

On to `Fc1ccc(C(OCCCc2cnc[nH]2)c2ccc(F)cc2)cc1`, for which the Potency in assay [5] was 5.01 µM (active); in assay [2], 7.94 µM (active). Also, in assay [4], the Potency result was “inactive”. Besides, in assay [3], the molecule was classed as inactive.

On to `Nc1nc(Cl)nc2c1ncn2[C@@H]1O[C@H](CO)[C@@H](O)[C@H]1O`, for which, in assay [1], the molecule was called inactive.

For the molecule `CN1C2CCC1CC(OC(=O)C(O)c1ccccc1)C2` (configuration not stated), the molecule was classed as inactive in assay [1].

On to `O=C(O)c1cc([N+](=O)[O-])ccc1NCCCc1ccccc1`, for which the Potency result in assay [5], in assay [2] and in assay [4] was “inactive” in each case. In addition, the molecule was classed as inactive in assay [3].

For the molecule `N=C(N)SCCc1ccc(CCSC(=N)N)cc1`, the Potency entry in assay [5], in assay [2] and in assay [4] was “inactive” in each case. The call in assay [3] was inactive.

Consider `NCCCCC(=O)O`, for which the molecule was classed as inactive in assay [1] and in assay [3]. Besides, the Potency result in assay [5], in assay [2] and in assay [4] was “inactive” each time.

As for `CC(C(=O)O)c1ccc(C(=O)c2cccs2)cc1` (configuration not stated), the outcome in assay [1] was inactive.

With `CC1OC1P(=O)(O)O` (configuration not stated), in assay [1], the outcome was inactive.

`N=C(N)N`: the call in assay [1] was inactive.

For the molecule `O=C(O)c1cc(=O)c2c(Cl)cc(Cl)cc2[nH]1`, the outcome in assay [1] and in assay [3] was inactive. In assay [4], the Potency result was “inactive”.

Regarding `Nc1ccc(C(=O)O)c(O)c1`, the molecule was called inactive in assay [1].

As to `COc1cccc(OC)c1OCCNCC1COc2ccccc2O1` (configuration not stated), the result in assay [1] was inactive.

For `CCCCCCOc1ccccc1C(N)=O`, the result in assay [1] was inactive.

For `CCCCCCCC/C=C\CCCCCCCC(=O)NCCO`, the Potency result in assay [5], in assay [2] and in assay [4] was “inactive” throughout. Moreover, in assay [3], the result was inactive.

Turning to `CC(C(=O)O)c1ccc2c(c1)[nH]c1ccc(Cl)cc12` (configuration not stated), the molecule was classed as inactive in assay [1].

Turning to `O=c1[nH]c2cc(Cl)c(Cl)cc2[nH]c1=O`, the molecule was called inactive in assay [1] and in assay [3]. In addition, the Potency entry in assay [5], in assay [2] and in assay [4] was “inactive” each time.

With `Cc1ccc(C(=O)c2ccc(CC(=O)O)n2C)cc1`, the result in assay [1] was inactive.

On to `CC(N)C(=O)OC(C)(C)Cc1ccc(Cl)cc1` (configuration not stated), for which the result in assay [1] was inactive.

Regarding `CCN1/C(=C/C(C)=O)Sc2ccc(OC)cc21`, the Potency result in assay [5], in assay [2] and in assay [4] was “inactive” throughout. The call in assay [3] was inactive.

`N#C/C(=C\c1ccc(O)c(O)c1)C(=O)NCc1ccccc1`: the Potency entry in assay [5] and in assay [4] was “inactive” throughout. Moreover, in assay [3], the outcome was inactive.

As to `O=S(=O)(c1cccc2c(I)cccc12)N1CCCNCC1`, the Potency result in assay [5], in assay [2] and in assay [4] was “inactive” each time. In addition, in assay [3], the outcome was inactive.

`CC(=O)SCC[N+](C)(C)C`: the Potency entry in assay [5], in assay [2] and in assay [4] was “inactive” each time. For the same molecule, the molecule was classed as inactive in assay [3].
